A number with no mark means an inactive call. Active and inactive are the calls of the source. Calls come from the whole dose curve; as a rule, active = well fitted cell-killing curve with a large enough effect; inconclusive = small, poorly fitted or top-dose-only effect; inactive = flat fitted curve, though single readings scatter.
assay: Cell Viability - LYMP1-003 - Assay at 24 hr (AID 963); conditions: LYMP1-003 lymphoblastoid cell viability; series mostly up to 92.2 µM; viability change, negative = cytotoxic: at the top concentration
From the text: NIH Chemical Genomics Center [NCGC]
NIH Molecular Libraries Screening Centers Network [MLSCN]
National Institutes of Environmental Health Sciences [NIEHS]
National Toxicology Program [NTP]
We have developed a 1536-well cell-based assay for quantitative high throughput screening (qHTS) against a number of cell lines to determine in vitro cytotoxicity of small molecules. This particular assay uses a human lymphoblastoid cell line (LYMP1-003) purchased from Coriell Institute for Medical Research.
NCGC Assay Protocol Summary:
The CellTiter-Glo luminescent cell viability assay (Promega) is a homogeneous method to measure the number of viable cells in culture. The end point readout of this assay is based on quantitation of intracellular ATP, an indicator of metabolic activity, using the luciferase reaction. Luciferase catalyzes the oxidation of beetle Luciferin to oxyluciferin and light in the presence of ATP. The luminescent signal is proportional to amount of ATP present.
Using the CellTiter-Glo luminescent cell viability assay, the amount of cellular ATP was measured in the lymphoblastoid cell line with complete culture medium following compound treatment for 24 hours. The assay was performed in opaque white Kalypsys 1536-well plates. In the screen, tetraoctylammonium bromide was used as positive control. Library compounds were measured for their ability to cause acute toxicity in the cell line, as reflected by a decrease in intracellular ATP levels, in a concentration-dependent manner. […] AC50 values were determined from concentration-response data modeled with the standard Hill equation.
qHTS protocol for CellTiter Glo lymphoblastoid cellular assay
[Step] [Parameter] [Value] [Description]
1. Reagent; 5 uL; 2500 lymphoblastoid cells/well
2. Time; 5 hr; 37 C incubation
4. Controls; 23 nL; Tetraoctylammonium bromide 6.4pM to 92 uM
5. Time; 24 hr; 37 C incubation
6. Reagent; 5 uL; CellTiter Glo reagent
7. Time; 30 min; Room Temperature
8. Detection; Luminescence; Viewlux plate reader
Keywords: cell viability, cytotoxicity, lymphoblastoid cell line, luminescence, NTPHTS, NTPHTS_NCGC, NIEHS, DSSTox, MLSMR, MLSCN, NIH Roadmap, qHTS, NCGC
Potency is the fitted concentration of half-maximal effect.

Compound	viability change, negative = cytotoxic [%]	Potency
O=C1OC(c2ccc(O)cc2)(c2ccc(O)cc2)c2ccccc21	-7.44	
COc1cccc2c1C(=O)c1c(O)c3c(c(O)c1C2=O)C[C@@](O)(C(=O)CO)C[C@@H]3O[C@H]1C[C@H](N)[C@H](O)[C@H](C)O1		1.26 µM (active)
Nc1ccc(C(=O)O)cc1	-1.82	
CC(=O)Oc1ccc(C(c2ccc(OC(C)=O)cc2)c2ccccn2)cc1	1.17	
COc1cccc2c1C(=O)c1c(O)c3c(c(O)c1C2=O)C[C@@](O)(C(C)=O)C[C@@H]3O[C@H]1C[C@H](N)[C@H](O)[C@H](C)O1		1 µM (active)
CC/C(=C(/CC)c1ccc(O)cc1)c1ccc(O)cc1	-7.57	
C[C@]12CC[C@@H]3c4ccc(O)cc4CC[C@H]3[C@@H]1CC[C@@H]2O	-18.2	
CC(O)C(=O)O (stereo not given)	4.35	
O=C(O)CCCCC(=O)O	-4.81	
Oc1ccc(O)cc1		39.8 µM (active)
Oc1c(Cl)cc(Cl)cc1Sc1cc(Cl)cc(Cl)c1O	-19.5	
O=c1ccc2ccccc2o1	2.96	
C=CCc1ccc(O)c(OC)c1	-2.85	
CCCCCCc1ccc(O)cc1O	-5.97	
COC1=CC(=O)C[C@@H](C)[C@]12Oc1c(Cl)c(OC)cc(OC)c1C2=O	-21.6	
CC(=O)O[C@]1(C(C)=O)CC[C@H]2[C@@H]3C[C@H](C)C4=CC(=O)CC[C@]4(C)[C@H]3CC[C@@]21C	0.627	
CC(C)(C)CC(C)(C)c1ccc(OCCOCC[N+](C)(C)Cc2ccccc2)cc1		50.1 µM (active)
CN(C)/N=N/c1nc[nH]c1C(N)=O	1.51	
NC(=NCCCCCCN=C(N)/N=C(\N)Nc1ccc(Cl)cc1)/N=C(\N)Nc1ccc(Cl)cc1		50.1 µM (active)
C=C(CC)C(=O)c1ccc(OCC(=O)O)c(Cl)c1Cl	-26	

From PubChem BioAssay (NCATS)
